Results on 36 molecules are retold here after article PMC5540273 (PLoS ONE, 2017).
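Also: KINOMEscan kinase panel screen.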

In this assay the test system is CAMK1G. The conditions noted are these: concentration: 1 μM, replicates: in singlicate; n = 1.
As to `COc1cc2ncn(-c3cc(OCc4ccncc4Br)c(C(N)=O)s3)c2cc1OC` [GW854278], the “%Inh” value was determined as 7%.
The result for `Cc1cc(Nc2nc(-c3cccc(C)n3)nc3ccccc23)ccn1` [GW872411] reads 0%.
The result for `Cc1nnc(-c2ccc(C)c(-c3ccc(C(=O)O)cc3)c2)o1` [GW608005] reads 0%; that for `COc1cc(Nc2ccnc3ccc(C(F)(F)F)cc23)cc(OC)c1OC` [GW577382], 1%; that for `FC(F)(F)c1ccc(-c2ncn(CCCN3CCOCC3)c2-c2ccncc2)cc1` [SB-217780], 3%.
The result for `Cl.c1ccc(Cn2cnc3cc(Nc4ncnc5ccccc45)ccc32)cc1` [GW272142] reads 0%; that for `Cc1ccc(-c2ccc3c(ccc4sc5c(c43)NC[C@@H](C)N=C5N(C)C)n2)cn1`, 0%; that for `Cl.NS(=O)(=O)c1cccc(Nc2cc(-c3ccc(F)cc3)n[nH]2)c1` [GW824645], 0%.
As for `CCc1ccc(-c2ccc3c(c2)-c2nn(C)cc2S(=O)(=O)N3C)cc1`, the “%Inh” value is listed as 16%.
The result for `O=C(Nc1ccc2c(c1)OCO2)NC1CCN(c2ccnc(NCc3ccc(F)cc3)n2)CC1` [GSK1379859] reads 0%.
Under `Cc1nc(N(C)[C@H]2CN(C(=O)CC#N)CC[C@H]2C)c2cc[nH]c2n1` stands 1%; under `CCCC(=O)Nc1n[nH]c2ncc(-c3cccc4ccccc34)cc12` [SB-642057], 11%.
Turning to `COC(=O)c1c(-c2ccccc2)c2cc(C)ccc2c(=O)n1Cc1ccccc1`, the “%Inh” value was 12%.
Turning to `Cc1ccc(Oc2ccc(Nc3ncnc4cc[nH]c34)cc2C)cn1`, the “%Inh” value came out at 0%.
Consider `COc1cc2ncn(-c3cc(OCCCc4ccccc4)c(C(N)=O)s3)c2cc1OC` [GSK205189], for which the “%Inh” value came out at 24%.
The result for `O=C1NC(=O)C(c2ccccc2)=C1Nc1cccc(O)c1` [SB-390534] reads 0%; that for `CN1C(=O)C(Nc2ccccc2)=C(c2ccccc2)C1=O` [SB-300079], 0%.
Under `COc1ccc(-n2cnc3c(N)ncnc32)cc1` [SKF-97236] stands 0%.
The result for `COc1ccc(Nc2nccc(N3CCC(NS(=O)(=O)c4ccc(NC(C)=O)cc4)C3)n2)cc1` (stereo not drawn) [GSK1379729] reads 0%.
Consider `Nc1ncnc2c1ncn2-c1cccc2ccccc12` [SKF-97184], for which the “%Inh” value came out at 8%.
The result for `Nc1nc(-c2ccccc2F)c(-c2ccnc3ccccc23)s1` [GW560459] reads 0%; that for `CCc1nc(-c2cccc(C)c2)c(-c2ccncc2)s1`, 0%; that for `CCS(=O)c1ccc(-c2coc3ccc(-c4nnc(C)o4)cc23)cc1` (stereo not drawn), 2%.
Under `O=c1cc(N2CCOCC2)nc2n(Cc3ccc(F)c(Cl)c3)ccn12` [GSK2297099] stands 11%; under `COC(=O)c1c(-c2ccccc2)c2cc(Br)ccc2c(=O)n1Cc1ccc(NC(=O)CCC(=O)O)cc1`, 9%.
The result for `COc1cc2ncn(-c3cc(OCc4ccncc4)c(C(N)=O)s3)c2cc1OC` [GSK336313] reads 47%.
`CCn1c(-c2nonc2N)nc2ccccc21` [SB-693162/GW549034]: the “%Inh” value amounted to 0%.
Under `CCC(=O)c1c(-c2ccccc2)c2cc(Cl)ccc2c(=O)n1Cc1cc(S(C)(=O)=O)n(CC(N)=O)n1` stands 0%; under `O=C(Nc1n[nH]c2nc(-c3ccccc3)c(Cl)cc12)C1CC1` [SB-734909], 0%; under `COc1cccc(-n2cnc3c(N)ncnc32)c1` [SKF-97416], 0%.
For the molecule `CCS(=O)(=O)c1ccc(OC)c(Nc2ncc(-c3ccc(F)cc3)o2)c1.Cl` [GW591947], the “%Inh” value is 4%.
The result for `COc1cc(OC)cc(-c2cc3cnc(N)nc3nc2NC(=O)NC(C)(C)C)c1` reads 0%; that for `COc1cc2nccc(Nc3ccc(OCc4ccc(NC(C)=O)cc4)cc3)c2cc1OC.Cl` [GW440135], 0%; that for `O=C(Nc1n[nH]c2cc(-c3ccccc3F)ccc12)C1CC1` [SB-733371], 0%.
Under `CN1C(=O)C(Nc2cc(Cl)c(O)c(Cl)c2)=C(c2ccc(Cl)cc2)C1=O` [SB-404321] stands 0%.
Take `C[C@@H]1CC[C@H](C(=O)NC2CCCCC2)CN1c1cc(-c2ccc3c(N)n[nH]c3c2)nc(N)n1` [GSK2291363]: the “%Inh” value was 22%.
